LmPK inh = blocks Leishmania mexicana pyruvate kinase activity. Q27686. purified LmPK, Kinase-Glo ATP luminescence, 1 h. Potency, µM (titrated, usually from 57.5 µM), for the others: top-dose activity change, negative = inhibition, usual class: inhibitors. hit rate 0.37% among 290,000; active means well fitted curve in the direction sought with a large enough effect; inconclusive means small, poorly fitted or top-dose-only effect, or another doubt; inactive means no such curve, though single readings can be large; an effect the other way counts as inactive or inconclusive; further: potency means the concentration at half of the fitted maximal effect; on the % scale 0 is the no-effect control and ±100 the full control effect
Target sequence (Q27686 whole entry, looked up): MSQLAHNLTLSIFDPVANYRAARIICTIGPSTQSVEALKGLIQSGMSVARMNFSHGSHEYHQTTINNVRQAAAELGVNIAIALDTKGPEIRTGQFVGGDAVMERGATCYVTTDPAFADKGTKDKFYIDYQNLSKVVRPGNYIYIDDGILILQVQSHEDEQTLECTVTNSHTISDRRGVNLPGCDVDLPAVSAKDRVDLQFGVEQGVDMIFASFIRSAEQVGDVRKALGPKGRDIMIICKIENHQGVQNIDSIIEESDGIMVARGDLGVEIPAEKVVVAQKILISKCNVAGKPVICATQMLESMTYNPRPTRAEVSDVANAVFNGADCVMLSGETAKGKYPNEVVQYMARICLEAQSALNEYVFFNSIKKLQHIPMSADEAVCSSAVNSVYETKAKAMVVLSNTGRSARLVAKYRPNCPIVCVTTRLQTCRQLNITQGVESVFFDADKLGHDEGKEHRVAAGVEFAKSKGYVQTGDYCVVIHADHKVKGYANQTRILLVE
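Purified LmPK (0.1 nM) with 0.5 mM PEP and 0.1 mM ADP in imidazole buffer pH 7.2 with MgCl2/KCl, 1 h at room temperature. ATP formed was read by luciferase luminescence and normalized to no-enzyme and uninhibited controls.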
TbPYK inhibitor = blocks Trypanosoma brucei pyruvate kinase; Q57TT1; TbPYK enzyme, Kinase-Glo Plus ATP luminescence, 45 min; Potency, µM (doses to about 76.8 µM), for the others: at the top dose activity, negative = inhibition, usual class: inhibitors; hit rate 0.12% among 410,000; active means well fitted curve in the direction sought with a large enough effect; inconclusive means small, poorly fitted or top-dose-only effect, or another doubt; inactive means no such curve, though single readings can be large; an effect the other way counts as inactive or inconclusive; further: potency means the concentration at half of the fitted maximal effect; on the % scale 0 is the no-effect control and ±100 the full control effect; nearly all actives have a fitted effect of over 50% in size
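T. brucei PYK with substrate was exposed to pin-transferred compounds across a concentration series, then started with 130 uM ADP (final). After 45 min at room temperature, Kinase-Glo Plus luminescence was read, normalized and curve-fitted.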
CHX counter = affects cycloheximide protein synthesis inhibition readout, counter-screen; hit rate 12% among 300,000; max response, %; cell reporter, cycloheximide protein synthesis inhibition counterscreen; AID 2314; in the data active means max response mostly above about 13%, no sharp cut-off; inactive means mostly below about 14%; further: read at 38.3 µM for the half of the compounds with a filed dose; 0% is about no effect
NS1 inh = inhibitors of influenza NS1 protein function; Potency, µM (doses to about 46.1 µM), inactives show at the top dose activity, positive = more growth; hit rate 0.4% among 270,000; further: potency means the concentration at half of the fitted maximal effect; actives are rising curves; nearly all actives have a fitted effect of over 50% in size
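In this qHTS, NS1 from influenza A is expressed in budding yeast, where it slows growth. Cells are switched from glucose to 2% galactose medium (pH 6.0, -URA), treated with compound, and growth recovery is read at OD600.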
Shiga toxin inh = blocks Shiga toxin action in Vero cells; Vero cells, Shiga toxin protein synthesis inhibition reporter; inhibition, % at 38.7 µM; hit rate 9.2% among 290,000; in the data active means inhibition mostly above about 28%, no sharp cut-off; inactive means mostly below about 43%; further: 0% is about no effect
SARS PLpro yeast = SARS-CoV PLP inhibition in yeast; S. cerevisiae expressing SARS-CoV PLpro, growth rescue; Potency, µM (series often up to 32.9 µM), for the others: at the highest dose activity, positive = growth rescue, actives largely listed as activators; hit rate 0.19% among 330,000; AID 485353; further: potency means the concentration at half of the fitted maximal effect; 0% is about no effect; nearly all actives have a fitted effect of over 55% in size
An asterisk follows results filed as active; ? = inconclusive; . = no result shown. This is one part of a sample in which hits are shown more often than they occur. Unless noted, the call rests on the fitted dose curve.

SMILES	LmPK inh	TbPYK inhibitor	CHX counter	NS1 inh	Shiga toxin inh	SARS PLpro yeast
Nc1nc2ccc([N+](=O)[O-])cc2[nH]1	-8%	3%	-3	0%	15	0%
CCOC(=O)c1c(C)[nH]c(C)c1S(=O)(=O)N1CCC(C(=O)NCc2cccc(C)c2)CC1	.	4%	.	.	.	.
O=C(CCCC(=O)c1ccccc1)NCCc1ccccc1	-10%	-6%	8	4%	2	-3%
Cc1cccc(C(=O)NCc2nnc(SCC(=O)Nc3ccccc3F)n2-c2ccccc2)c1	.	5%	.	.	.	.
CCC(CC)C(=O)Nc1nnc(SCc2cc(=O)n3cccc(C)c3n2)s1	.	0%	.	.	.	.
O=C(/C=C/c1cn(-c2ccccc2)nc1-c1ccccc1)Nc1ccc(C(=O)O)cc1	2%	-2%	14	.	63*	-1%
Oc1c(Br)cc(C=Nc2ccc3nc(-c4ccccc4)[nH]c3c2)c(O)c1Br	5%	-9%	52*	.	75*	-2%
CCCc1ccc(C(O)c2ncc(-c3ccc(C)cc3)[nH]2)cc1 (configuration not stated)	.	-8%	.	.	.	.
CCOC(=O)c1nc2ccccc2s1	-20%	6%	27*	-12%	61*	3%
Cc1ccc(OCCCn2c(CO)nc3ccccc32)cc1	-1%	-6%	18*	-22%	67*	1%
COc1cccc(-c2nc(-c3ccc(-c4ccccc4)nc3OC)no2)c1	.	8%	.	.	.	.
COC(=O)Cc1csc(Nc2ccc(F)c(Cl)c2)n1	1%	1%	21*	.	30	-33%
Cc1cc(NC(=O)c2ccco2)ncc1NC(=O)Cc1ccccc1	-8%	3%	19*	-13%	70	-2%
Cc1cc(C(=O)Nc2nc(C)c(C(=O)N(C)C)s2)ccc1[N+](=O)[O-]	-7%	-8%	34*	-1%	54*	-6%
CCCN1CCC(NC(=O)CC2C(=O)NCCN2Cc2ccccc2C)CC1 (configuration not stated)	-9%	-8%	-1	1%	-5	0%
Cc1ccc2c(c1)c(=O)c1ccccc1n2CCCC(=O)Nc1ccc(C)c(C)c1	.	2%	.	.	.	.
COc1cccc(Nc2nc(-c3ccc4c(c3)OCCO4)cs2)c1	-10%	-7%	53*	7%	103*	-9%
COc1cccc(NC(=O)c2cnc(SC)nc2C)c1	0%	-2%	10	-3%	5	-1%
Cc1cccc(NC(=O)c2ccc3c(c2)CCN3S(C)(=O)=O)c1	1%	-3%	29*	-9%	47*	-9%
O=C(COC(=O)c1cccc(S(=O)(=O)NCc2ccccc2)c1)c1ccccc1	2%	-6%	19*	14%	57*	16%
CSc1n[nH]c(NCc2ccccc2)n1	-4%	-5%	9	1%	29*	-1%
COC(=O)c1ccc(C(=O)Nc2ccc(F)cc2)cc1	.	-3%	.	.	.	4%
O=C(NCCc1ccc(Cl)cc1)c1n[nH]c2ccccc12	6%	4%	16	.	40*	-8%
Nc1nnc(-c2cccc(F)c2)s1	-4%	3%	-2	-2%	26	0%
COc1ccc2nc(NC(=O)c3cccnc3SC)sc2c1	-21%	1%	61*	0%	35*	-47%
SMILES	LmPK inh	TbPYK inhibitor	CHX counter	NS1 inh	Shiga toxin inh	SARS PLpro yeast
CSc1ccc(CNC(=O)c2ccc3c(c2)N(C)C(=O)C2CCCCN32)cc1 (configuration not stated)	.	-3%	.	.	.	.
COc1ccc(OC)c(C(=O)COC(=O)c2cccnc2Cl)c1	8%	1%	10	.	18	0%
Clc1ccc(C=NNc2ccccn2)c(Cl)c1	.	-4%	.	.	.	.
COc1ccc2c(c1)nc1n2CN(CC2CCCO2)CN1Cc1ccccc1 (configuration not stated)	-4%	.	32*	-4%	49*	6%
O=C(NCCc1nccs1)C1CCC(=O)N(CCc2ccc(Cl)cc2)C1 (configuration not stated)	-8%	-10%	-1	18%	-33	5%
Cc1ccc2c(Cn3ccnc3)cc(=O)oc2c1C	0%	5%	15	0%	44	1%
Cc1ccc(NC(=O)c2ccc(=O)[nH]n2)cc1C	-11%	-3%	48*	3%	100*	12%
CCN1C(=O)C(=Cc2ccc(C)s2)C(=O)N(CC)C1=S	0%	?	21	23%	44*	4%
COC(=O)[C@]12CCCCC=C1N(Cc1ccc(Cl)cc1Cl)C(=O)[C@H](CC(=O)NCc1cccc(C(F)(F)F)c1)C2	.	-2%	.	.	.	.
O=C(O)c1ccc(COc2ccccc2Cl)cc1	-14%	-10%	29*	-204%	145*	-9%
CC(C)(C)c1ccc(CNc2ccc([N+](=O)[O-])cn2)cc1	-2%	2%	23*	-4%	81*	-46%
Cc1ccc(Nc2c(-c3ccco3)nc3ccc(C)cn23)cc1	.	3%	.	.	.	.
CC(=O)c1sc(Nc2ccc(Oc3ccccc3)cc2)nc1C	.	-2%	.	.	.	.
Cc1ccc(-c2nc(N/N=C/c3ccncc3)c3ccccc3n2)cc1	-16%	-14%	55*	3%	76*	12%
Cc1ccc2c(O)c(C)c(=O)[nH]c2n1	0%	3%	-3	3%	-8	-1%
Cc1cccc(NC(=O)CC2NCCNC2=O)c1 (configuration not stated)	3%	0%	24*	9%	39	11%
Cc1ccc(/C=C/C(=O)c2c(C)nc3ccccn23)cc1	-24%	-13%	39*	-90%	70*	-11%
COC(=O)c1ccc(NC(=O)NC2CCCCC2)cc1	-4%	-4%	41*	1%	110*	15%
COc1ccc(/C=N/Nc2nc3ccccc3[nH]2)c(OC)c1OC	-2%	-1%	41*	1%	141*	-2%
CCCC(=O)N1CCCC1(C)C(=O)NCCc1ccccn1 (configuration not stated)	.	2%	.	.	.	.
CCCCc1nn2c(=O)cc(COC(=O)c3cccc(NC(=O)c4cccs4)c3)nc2s1	.	-1%	.	.	.	.
Cc1cc(O)c(C(c2ccc(F)cc2)N2CCN(c3ccccc3)CC2)c(=O)n1Cc1ccco1 (configuration not stated)	.	-9%	.	.	.	.

Assay outcomes (PubChem)
